ADAM17 inh: inhibits human ADAM17. recombinant ADAM17, EDANS/DABCYL FRET peptide cleavage. inhibition, % at 6.95 µM. 0.83% of 370,000 active;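 active = inhibition above the mean of compounds lying between control limits plus 3 SD, set per campaign, cut at about 8.5% in these data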
ADAM10 inh: inhibitors of human ADAM10; recombinant ADAM10, EDANS/DABCYL FRET peptide cleavage, 3 h; 0.62% of 370,000 active; inhibition, % at 7 µM; O14672;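 active = inhibition above a per-campaign cutoff equal to the mean of compounds falling between control-based bounds plus 3 SD, cut at about 20% in these data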
V-ATPase pHluor: regulators of yeast V-ATPase proton transport | S. cerevisiae, pHLuorin cytosolic pH fluorescence | response, % at 10 µM | 0.37% of 350,000 active; in the data active = response mostly above about 7.3%, no sharp cut-off; inactive = mostly below about 5.4%; note: actives read high
proKLK7 act: activators of human kallikrein-7 zymogen; purified proKLK7, EDANS-DABCYL substrate fluorescence; 100% is mature enzyme control, 0% vehicle; activation, % at 7 µM; 0.9% of 370,000 active;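 active = activation above the mean of all tested compounds plus 3 SD, computed per campaign excluding outliers beyond control limits, cut at about 13% in these data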
Target sequence (P49862 whole entry, looked up): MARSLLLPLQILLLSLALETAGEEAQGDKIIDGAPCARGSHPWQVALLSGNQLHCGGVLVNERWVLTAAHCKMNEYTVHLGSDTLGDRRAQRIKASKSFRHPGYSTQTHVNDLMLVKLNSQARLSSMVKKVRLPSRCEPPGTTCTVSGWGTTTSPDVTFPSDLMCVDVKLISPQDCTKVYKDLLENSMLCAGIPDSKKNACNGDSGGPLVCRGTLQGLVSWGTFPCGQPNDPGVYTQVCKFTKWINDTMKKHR
proKLK7 act conf: proKLK7 activation, confirmation | purified proKLK7, EDANS-DABCYL substrate fluorescence; scaled: vehicle 0, mature enzyme 100 | activation, % at 7 µM | shares compounds with proKLK7 act | AID 686949 | 68% of 3,200 active;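 active = activation, as change over the incubation, above the mean of all tested compounds plus 3 SD, cut at about 13% in these data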
EDANS-DABCYL int: fluorescence interference counter-screen for KLK7 activators; shares compounds with proKLK7 act; EDANS-DABCYL substrate fluorescence interference, no enzyme, 4 h; solvent 0%, active enzyme control 100%; activation, % at 7 µM; 80% of 3,200 active; AID 686952;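 active = activation above the all-compound mean plus 3 SD, ignoring values outside control-based bounds, cut at about 4.8% in these data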;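 note: value is the 4 h activation minus the activation read at time zero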
K7 EDANS ctr: EDANS fluorescence interference in dose response, no enzyme | shares compounds with proKLK7 act | EDANS-DABCYL peptide fluorescence interference | EC50, µM | 20% of 250 active;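 active = compounds that raise the fluorescence signal in this interference counterscreen, with EC50 at or below 10 µM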;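 note: intact quenched peptide substrate alone read at 355 nm excitation and 520 nm emission; signal is fluorescence gain from T0 to T4 after four hours at room temperature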
Numbers stand for hits; 0 = inactive; - = no result given. Hits are enriched below; roughly 2.3% of the tested compounds scored in any of these assays.

SMILES	ADAM17 inh	ADAM10 inh	V-ATPase pHluor	proKLK7 act	proKLK7 act conf	EDANS-DABCYL int	others
CCOc1ccc2nc(NCCNC(=O)CC)c(C#N)cc2c1	0	0	0	29	40	44
CCCCN1CC(N2CCCC2)CS1(=O)=O (stereo unspecified)	0	0	-	0	-	-
CC(C)(C)NC(=O)C(=O)NNC(=O)COc1ccccc1	0	0	0	0	-	-
CCc1cc(=O)oc2c3c(cc(OCC(=O)NCCCOC)c12)OC(C)(C)CC3	0	0	0	19.1	29.9	29.0
O=S1(=O)c2ccc(Br)cc2OC[C@@H](c2ccccc2)N1Cc1cn(CCC2OCCCO2)nn1	0	0	-	0	-	-
O=C(NCCO)c1cccc(-c2cnc3cccnn23)c1	0	0	-	53.5	37.7	37.1
c1nc(NCC2CC2)c2cc(-c3ccc4c(c3)OCO4)ccc2n1	0	0	-	-	-	-
Cc1ccccc1C1CCC2(CC1)CCN(CC[C@@H](O)c1ccccc1)C2=O (stereo partly specified)	0	0	-	-	-	-
c1ccc(C[n+]2cccc3c4ccccc4ccc32)cc1	0	0	0	16	22	28
Cc1ccc2nc3c(cc(C(=O)NCC4CCCO4)c(=N)n3C3CCCC3)c(=O)n2c1 (stereo unspecified)	0	0	0	81	72	81
O=C(O)CCCC(=O)N1CCN(c2nc(-c3ccccc3)c3ccccc3n2)CC1	0	0	0	16	0	8.0
CCCCCCCCNS(=O)(=O)/C=C/c1ccc(OC)cc1CNC(=O)OC(C)(C)C	0	0	-	0	-	-
Oc1[nH]c2ccccc2c1N=Nc1ccc(F)cc1	0	0	0	97	36	56
Cc1cc(C)nc(SCc2nc3nc(C)cc(C)n3c2Br)n1	0	0	0	0	-	-
CS(=O)(=O)NN1C(=O)c2ccccc2NC1c1ccccc1F (stereo unspecified)	0	0	0	35.2	0	8.2
COc1ccc(-c2cn3cc(C)ccc3n2)cc1OC	0	0	0	13	0	13
CC(=O)Oc1cc2oc(=O)c3c(c2cc1Cl)CCC3	0	0	0	73.6	339.7	402.6
CC1(C)CC(=O)c2cc(O)ccc2O1	0	0	0	0	-	-
O=C(Nc1ccc(Cl)cc1)c1cccs1	0	0	0	0	-	-
CC(=O)OCCn1c2nc(=O)[nH]c(=O)c-2nc2cc(C)c(C)cc21	0	0	0	31	62	71
CCCc1cc(=O)oc2c3c(cc(OCC(=O)N4CCC[C@H]4C(=O)O)c12)OC(C)(C)CC3	0	0	0	40.0	47.7	69.2
CN(C)C(=O)c1cc(Cl)ccc1Sc1cc(Cl)ccc1Cl	0	0	0	0	-	-
COc1ccc([N+](=O)[O-])cc1N1C(=O)c2cccnc2C1=O	0	0	0	0	-	-
COc1ccc(-c2noc(CNC(=O)c3ccc4c(c3)OCO4)n2)cc1	0	0	0	0	-	-
CCCCN(CCCC)Cc1cc(=O)oc2cc(C)c(Cl)cc12	0	0	-	0	-	-
SMILES	ADAM17 inh	ADAM10 inh	V-ATPase pHluor	proKLK7 act	proKLK7 act conf	EDANS-DABCYL int	others
OCC1COC(c2ccccc2)=N1 (stereo unspecified)	0	0	-	0	-	-
CN1CC=C2C(C#N)=C(N)C(C#N)(C#N)C(c3ccsc3)C2C1 (stereo unspecified)	0	0	0	15	57	55
CCN(CC)c1ccc2c(C)c(CO)c(=O)oc2c1	0	0	0	50.3	50.6	36.0	K7 EDANS ctr=0
O=c1oc2cc(O)ccc2cc1S(=O)(=O)c1ccccc1	0	0	0	38	73	67
COc1ccc(Cn2cc(CN3[C@H](C)COc4cc(Br)ccc4S3(=O)=O)nn2)cc1	0	0	-	0	-	-
CCCCc1cc(=O)oc2c(CN3CCN(C)CC3)c(O)ccc12	0	0	0	53	70	75
Cc1c(O)ccc2c(CN(C)Cc3ccccc3)cc(=O)oc12	0	0	0	0	-	-
Cc1oc2c(CN3CCC(C)CC3)c(O)ccc2c(=O)c1-c1ccccc1	0	0	0	37	40	45
CCC(C)NC(=O)c1cc2c(=O)n3ccccc3nc2s1 (stereo unspecified)	0	0	0	66	61	70
Cc1ccc2cccc(OC(=O)c3cccnc3Oc3ccccc3)c2n1	0	0	-	0	-	-
CN(C)CCNC(=O)c1ccc2c(c1)N(Cc1ccc(F)cc1)CCS2	0	0	0	62	0	0
Cc1ccc(-n2c(SC/C=C/c3ccccc3)nnc2-c2ccco2)cc1	0	0	-	0	-	-
COc1ccccc1NC(=O)COC(=O)c1cc2ccccc2cc1O	0	0	0	0	-	-
CCc1cc(=O)oc2c3c(cc(OCC(=O)NCCCC(=O)O)c12)OC(C)(C)CC3	0	0	0	28.8	65.3	65.5
COc1ccc(C(=O)Nc2cccc(NC(=O)c3cccs3)c2)cc1OC	0	0	0	35	22	29
O=C(CCCCCN1C(=O)c2ccccc2C1=O)Oc1ccc2c3c(c(=O)oc2c1)CCC3	0	0	0	30.6	215.5	146.3
CCOP(=O)(OCC)/C(C#N)=C/c1cc(OC)ccc1OC	0	0	0	42	39	39
Cc1noc(C)c1S(=O)(=O)N1CCCc2nc(-c3ccccc3)ccc21	0	0	-	0	-	-
Cc1cccn2c(=O)c(/C=C(\C#N)C(N)=O)c(Oc3ccccc3)nc12	0	0	0	15.3	0	0
N=c1c(C(=O)NCC2CCCO2)cc2c(=O)n3ccccc3nc2n1Cc1ccccc1Cl (stereo unspecified)	0	0	0	0	-	-
Cc1ccccc1CNC1CCC12CCC(c1ccccc1)CC2 (stereo unspecified)	0	0	-	-	-	-
CC(=O)OCCCN1CCC2(CCCCC2)C1=O	0	0	-	0	-	-
c1ccc2nc3c(nc2c1)OCC1CCCCN31 (stereo unspecified)	0	0	0	16	18	28
COC(=O)CSc1nc2ccc(N)cc2s1	0	0	0	0	-	-
Cc1cccc(-n2c(O)c(C=Nc3ccccc3O)c3ccccc3c2=O)n1	0	0	0	17.8	0	9.4

Compound activity from PubChem BioAssay.
